Molecules are shown by their SMILES. Inconclusive results are not listed. Active and inactive are the calls of the source. Unless noted, the call rests on the fitted dose curve.

The source of these data is PubChem BioAssay (Tox21).
On the % scale 0 is the no-effect control and ±100 the full control effect; potency means the concentration at half of the fitted maximal effect.

One test can be described thus: qHTS assay to identify small molecule agonists of H2AX - cell viability counter screen (AID 1224847). Further: nearly all actives have a fitted effect of over 30% in size. On activity change, negative = cytotoxicity: top concentration of the series differs between compounds. Conditions: CHO-K1 viability, CellTiter-Glo luminescence, 3 h; series mostly up to 154 µM; activity change, negative = cytotoxicity: at the top concentration. The essentials: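 Quantitative HTS viability measurement: CHO-K1 wild-type cells in serum (10% FBS) medium, short 3 hr drug exposure at 37C with 0.76% DMSO, CellTiter-Glo luminescent detection.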
Consider `N#Cc1ccc(C/C(=N/NC(=O)Nc2ccc(OC(F)(F)F)cc2)c2cccc(C(F)(F)F)c2)cc1`, for which the “activity change, negative = cytotoxicity” value is 1.49% (inactive).

Consider `CC(C=O)c1ccccc1` (centres undefined), for which the “activity change, negative = cytotoxicity” value was 0.307% (inactive).

In the case of `O=C(N[C@H](CO)[C@H](O)c1ccc([N+](=O)[O-])cc1)C(Cl)Cl`, the “activity change, negative = cytotoxicity” value was 0.431% (inactive).

With `Nc1cccnc1N`, the “activity change, negative = cytotoxicity” value is -0.212% (inactive).

As for `O=C1OC(O)C(C(Cl)Cl)=C1Cl` (centres undefined), the “activity change, negative = cytotoxicity” value is 1.5% (inactive).

Take `C1=CCCC1`: the “activity change, negative = cytotoxicity” value was -1.36% (inactive).

On to `Cc1ccc(C2OC[C@@H]3OC(c4ccc(C)cc4)O[C@H]([C@H](O)CO)[C@@H]3O2)cc1` (some centres undefined), for which the “activity change, negative = cytotoxicity” value is 3.9% (inactive).

On to `CN(C/C=C/c1ccccc1)Cc1cccc2ccccc12`, for which the Potency is 43.8 µM (active).

On to `CCN(CC)c1ccc2c(c1)Oc1cc(N(CC)CC)ccc1C21OC(=O)c2ccccc21`, for which the Potency was 15.6 µM (active).

As for `NCc1cccc(C2CCN(C(=O)c3ccc(C#Cc4ccccc4F)o3)CC2)c1`, the Potency was 56.6 µM (active).

Turning to `CC1=C(/C=C/C(C)=C/C=C/C(C)=C\C(=O)O)C(C)(C)CCC1`, the “activity change, negative = cytotoxicity” value was 1.36% (inactive).

Take `CC(C)c1ccc2sc3ccccc3c(=O)c2c1`: the Potency is 50.5 µM (active).

As for `C=CC(=O)OCC(Br)CBr` (centres undefined), the “activity change, negative = cytotoxicity” value was 3.81% (inactive).

With `CCCCC/C=C\C=C\C(=O)OCC`, the “activity change, negative = cytotoxicity” value is 4.73% (inactive).

Turning to `O=C(Cl)c1ccc(Cl)cc1Cl`, the “activity change, negative = cytotoxicity” value is 7.16% (inactive).

A short description of a further test: qHTS assay to identify small molecule antagonists of the estrogen related receptor (ERR) signaling pathway from Tox21 library (AID 1224848; active means well fitted inhibition curve with a large enough effect in the repeat runs; further: nearly all actives have a fitted effect of over 50% in size). As to conditions: ERR reporter cell line, luciferase antagonist mode, 18 h; series mostly up to 92.4 µM; activity, negative = inhibition: at the top concentration. The essentials: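 Antagonist-mode screen of the Tox21 10K library in an NTP-provided ERR reporter cell line; 18 h compound exposure at 37 C, luminescence measured with ONE-Glo.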
Consider `CN1CCN(CCCN2c3ccccc3Sc3ccc(C(F)(F)F)cc32)CC1`, for which the Potency is 33.5 µM (active).

As for `Oc1cccc2c(O)cccc12`, the “activity, negative = inhibition” value is -12.7% (inactive).

Regarding `C=CCc1cc(S(=O)(=O)c2ccc(O)c(CC=C)c2)ccc1O`, the Potency is 61.1 µM (active).

In the case of `N#Cc1nc(Cl)c(Cl)c(Cl)c1Cl`, the Potency was 9.69 µM (active).

As for `COc1cc([C@@H]2c3cc4c(cc3[C@@H](O[C@@H]3O[C@@H]5CO[C@@H](C)O[C@H]5[C@H](O)[C@H]3O)[C@H]3COC(=O)[C@H]23)OCO4)cc(OC)c1O`, the Potency was 3.81 µM (active).

For `CCN(CCC#N)c1ccc(N=Nc2ccc([N+](=O)[O-])cc2)cc1`, the “activity, negative = inhibition” value was 31.4% (inactive).

Regarding `Nc1ccc(Oc2cccc(Oc3ccc(N)cc3)c2)cc1`, the Potency was 4.33 µM (active).

Turning to `CN1CC[C@H](c2c(O)cc(O)c3c(=O)cc(-c4ccccc4Cl)oc23)[C@H](O)C1`, the “activity, negative = inhibition” value was 45.2% [at 42.5 µM] (inactive).

On to `COc1cc(/C=C/C(=O)CC(=O)/C=C/c2ccc(O)c(OC)c2)ccc1O`, for which the Potency is 13.8 µM (active).

For the compound `O=C1c2ccccc2C(=O)c2c(Cl)cccc21`, the “activity, negative = inhibition” value is 2.35% [at 42.5 µM] (inactive).

For the compound `Cc1ccc(Cl)c(N)c1Cl`, the “activity, negative = inhibition” value is -1.56% (inactive).

For the compound `CCCCCCCCCCCCCCCCCCNC(=O)OC1CCN(C(=O)OC[C@H](COC(=O)N(Cc2cccc[n+]2CC)C(=O)c2ccccc2OC)OC)CC1`, the Potency was 10.6 µM (active).

For `CC(=O)Nc1ccc(N=Nc2cc(C)ccc2O)cc1`, the “activity, negative = inhibition” value is 329% (inactive).

With `c1ccc(-c2ccc(C(c3ccccc3)n3ccnc3)cc2)cc1` (centres undefined), the Potency was 23.7 µM (active).
